Rows were chosen to be rich in hits. Some 9.2% of all compounds tested hit in one or more screens of this group.
FLuc counter: inhibits or activates purified firefly luciferase, miR-21 counter-screen; P08659; purified FLuc, Km substrates, luminescence inhibition; Potency, µM (titrated, usually from 57.5 µM), for inactives: top-dose activity change, negative = inhibition, actives largely listed as inhibitors; 6.9% of 360,000 active; AID 588342;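 also: plate controls were vehicle for no effect and reference inhibitor for full effect; nearly all actives have a fitted effect of over 55% in size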
Target sequence (P08659 whole entry, looked up): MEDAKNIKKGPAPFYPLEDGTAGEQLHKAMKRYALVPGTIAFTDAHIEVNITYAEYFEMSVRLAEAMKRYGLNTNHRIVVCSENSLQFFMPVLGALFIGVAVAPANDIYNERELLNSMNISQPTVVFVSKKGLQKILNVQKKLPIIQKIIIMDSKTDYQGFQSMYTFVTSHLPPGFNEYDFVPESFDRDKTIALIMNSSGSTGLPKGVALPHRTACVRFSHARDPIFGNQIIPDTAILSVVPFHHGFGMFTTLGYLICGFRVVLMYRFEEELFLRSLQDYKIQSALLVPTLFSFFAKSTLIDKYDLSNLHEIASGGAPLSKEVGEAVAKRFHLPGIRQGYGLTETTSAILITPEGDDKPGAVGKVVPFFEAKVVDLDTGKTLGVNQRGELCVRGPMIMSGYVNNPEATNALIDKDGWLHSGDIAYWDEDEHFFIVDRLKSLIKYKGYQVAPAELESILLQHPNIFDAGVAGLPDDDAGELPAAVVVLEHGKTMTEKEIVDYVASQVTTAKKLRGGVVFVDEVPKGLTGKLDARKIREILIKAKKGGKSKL
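Purified P. pyralis luciferase (10nM final) with 10uM D-luciferin and 10uM ATP (Km levels) in 50mM Tris acetate pH 7.5, 10mM Mg acetate, 0.01% Tween-20, 0.05% BSA; qHTS 6-point titration, ~60 µM downward; luminescence read.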
NPC1 promoter act: activators of NPC1 promoter | Huh7 NPC1 promoter luciferase reporter, 24 h | Potency, µM (doses to about 9.22 µM), for inactives: at the top dose activation, most hits filed as activators | 2.4% of 320,000 active | AID 485313; also: % of control where 0% means no effect; nearly all actives have a fitted effect of over 60% in size
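Huh7 cells stably carrying NPC1 promoter–luciferase, plated in Opti-MEM with 10% FBS for 2 h, were exposed to compound in DMSO for 24 h at 37 °C; luciferase reagent was added for 10 min and luminescence read.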
ELG1 genotox: genotoxicity induction in ELG1-luciferase HEK293T cells. HEK293T ELG1-luciferase reporter, luminescence, 16 h. Potency, µM (top dose mostly 46 µM), without a hit: at the top dose activity change, positive = activation, most hits filed as activators. 1.3% of 330,000 active; also: % of control where 0% means no effect; nearly all actives have a fitted effect of over 60% in size
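DMSO vehicle served as control against compound-treated ELG1-luciferase HEK293T cells; exposure lasted 16 hr at 37 °C and 5% CO2, followed by ONE-Glo luminescence detection after 30 min.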
SMN2 splice up: enhancers of SMN2 splice variant expression; 2.8% of 210,000 active; AID 1458; HEK293 SMN2-luciferase splicing reporter, luminescence, 30-36 h; Potency, µM (highest dose often 46.1 µM), without a hit: at the top dose activity change, positive = activation, hits mostly activators; also: % of control where 0% means no effect; nearly all actives have a fitted effect of over 55% in size
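HEK293 cells carry an SMN2 minigene-luciferase reporter in which exon 7 inclusion puts luciferase in frame. Cells were seeded at 2000 cells/well, attached for 10-12 hours, then exposed to compounds for 30-36 hours at 37C before ONE-Glo luminescence.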
Rab9 promoter act: activates the Rab9 promoter; Huh7 Rab9 promoter-luciferase reporter, luminescence, 24 h; Potency, µM (titrated, usually from 9.22 µM), for inactives: at the top dose activation, negative = inhibition, actives largely listed as activators; 2.8% of 320,000 active; AID 485297; also: % of control where 0% means no effect; nearly all actives have a fitted effect of over 60% in size
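Luciferase signal after 10 min detection reagent at ambient indicates Rab9 promoter upregulation; stably transfected Huh7 cells were treated 24 h with compound in DMSO at 37 °C, 5% CO2.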
ELG1 repair inh: blocks ELG1-dependent DNA repair in HEK293T cells. HEK293T ELG1-luciferase reporter, luminescence, 16 h; DNA damage induced by 5-fluorouridine. 2.3% of 330,000 active. Potency, µM (series often up to 46.1 µM), inactives show at the highest dose activity change, negative = inhibition, hits mostly inhibitors. AID 504467; also: % is scaled to controls: 0 for no effect and ±100 for the full control effect; nearly all actives have a fitted effect of over 55% in size
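Overnight (16 hr) co-exposure of 2,000 cells/well to 5-fluorouridine and compound at 37 °C preceded detection. Luciferase was quantified via ONE-Glo luminescence; loss of signal denotes inhibition.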
Starred values were filed as active, the others as inactive; u = inconclusive; x = no result given; [ ] = remark or other dose. Calls follow the shape of the dose curve; as a rule, active = well fitted curve in the direction sought with a large enough effect; inconclusive = small, poorly fitted or top-dose-only effect, or another doubt; inactive = no such curve, though single readings can be large; an effect the other way counts as inactive or inconclusive. Potency is read from the fitted curve at half-maximal effect.

SMILES	FLuc counter	NPC1 promoter act	ELG1 genotox	SMN2 splice up	Rab9 promoter act	ELG1 repair inh
Cc1ccc(-c2nc3ncccc3o2)cc1N	15.1µM*	3.98µM*	u	x	3.55µM*	u
COc1cccc(NC(=O)CSc2ncnc3c2oc2ccccc23)c1	-1.6%	-2.7%	9.3%	-16.9%	-4.8%	-14.2%
O=C(CNc1ccc(Br)cc1)c1ccccc1	u	4.5%	u	-8.3%	6.0%	u
O=C(O)Cc1ccc(NC(=O)Nc2cccc(Cl)c2)cc1	16.9µM*	-2.7%	3.3%	x	3.4%	10.7%
O=C(c1cc(COc2cccc(C(F)(F)F)c2)on1)N1C[C@@H]2CCC[C@H]1C2	23.9µM*	-14.6%	u	x	u	u
CC(=O)c1ccc(N(CC(=O)NC2CCS(=O)(=O)C2)S(=O)(=O)c2ccc(C)cc2)cc1 (stereo unspecified)	x	x	-1.0%	x	x	10.4%
COc1ccc(NC(=O)c2ccc3c(c2)OCO3)cc1	3.38µM*	1.12µM*	5.17µM*	x	0.631µM*	u
CN(C)CCN1C(=O)c2ccccc2N(C)c2ccccc21	x	x	x	-1.3%	x	x
CN(c1ccc(F)cc1)S(=O)(=O)c1ccc(Cl)c(C(=O)Nc2ccncc2)c1	4.6%	-2.3%	-3.5%	x	-7.8%	11.6µM*
COc1ccccc1NC(=O)Nc1nc(CC(=O)NCc2cccnc2)cs1	u	-4.4%	0.1%	x	1.0%	-2.5%
Cc1cc(/C=C(/C#N)C(=O)Nc2ccccc2)c(C)n1-c1cccnc1	1.51µM*	u	0.8%	0.5%	3.98µM*	u
c1ccc(-n2ncc3c(NCCCN4CCOCC4)ncnc32)cc1	23.9µM*	3.16µM*	u	u	3.98µM*	u
CCCCCn1c(N2CCN(c3cccc(Cl)c3)CC2)nc2c1c(=O)[nH]c(=O)n2C	5.5%	-2.6%	-8.1%	21.0%	-1.1%	23.1µM*
Cc1ccc(NC(=S)c2ccccc2)cc1	4.78µM*	u	u	-0.3%[1.84 µM]	2.51µM*	u
O=C(c1ccc2c(=O)n3c(nc2c1)CCCCC3)N1CCc2ccccc21	u	11.8%	12.2%	x	19.1%	u
CCN1C(=O)c2cccc3c(S(=O)(=O)Nc4ccccn4)ccc1c23	-0.1%	-5.3%	20.6µM*	u	-3.3%	u
COc1cccc(CNc2cccc3cccnc23)c1O	u	17.9%	u	0.2%	14.2%	u
CCN(CC)CCn1c2c(c(SCC(=O)Nc3cccc(C(F)(F)F)c3)nc1=O)CCC2	-4.9%	x	x	x	x	x
COc1cccc(C(=O)OCC(=O)c2ccc(Br)s2)c1	7.57µM*	3.1%	1.5%	x	0.1%	6.1%
C=CC[C@H](CC(=O)N(CCO)Cc1ccccc1)C(=O)N[C@@H](COC(=O)[C@@H](CC=C)CC(=O)OC(C)(C)C)Cc1c[nH]c2ccccc12	x	x	-12.0%	x	x	18.3µM*
O=[N+]([O-])c1ccc(-c2nn(-c3ccccc3)cc2/C=N/n2c(-c3ccncc3)n[nH]c2=S)cc1	0.0%	0.6%	7.5%	x	0.1%	u
Cc1cccc(-c2oc3ccccc3c2-c2ccc3c(c2)OCO3)c1	0.5%	-1.5%	-0.4%	x	-1.6%	-14.1%
Cc1ccc(NC(=O)C2CCCN(c3nnc(C)c4c(C)n(-c5ccccc5)nc34)C2)cc1Cl (stereo unspecified)	-19.3%	x	x	x	x	x
COc1ccc(-c2noc(-c3ccoc3C)n2)cc1OC	1.3%	-3.4%	2.5%	x	0.6%	3.9%
Cn1ncc2cc(NC(=S)NC(=O)c3ccccc3)ccc21	12µM*	2µM*	9.0%	20.2%	2µM*	u
SMILES	FLuc counter	NPC1 promoter act	ELG1 genotox	SMN2 splice up	Rab9 promoter act	ELG1 repair inh
CCCN1C(=O)CC(c2ccco2)Sc2ccccc21 (stereo unspecified)	-0.1%	-2.2%	8.3%	3.2%	-6.1%	8.7%
C=CC[C@@H](Cc1ccc(F)cc1)C(=O)OC[C@H]1CCCN1C(=O)[C@@H](CC=C)CC(=O)N[C@H](CO)Cc1ccccc1	x	x	-9.2%	x	x	u
O=C(Nc1ccccc1Cl)c1cccc(COc2cc(Cl)ccc2Cl)c1	u	2.24µM*	u	6.31µM*	3.98µM*	u
Cc1cc(-c2nnc(SCC(=O)Nc3c(C)cccc3C)n2N)n[nH]1	-0.5%	8.0%	-0.1%	x	0.4%	12.0%
O=C(NC(=S)Nc1ccccc1N1CCCCC1)c1ccc(-c2cccc([N+](=O)[O-])c2)o1	8.2%	-7.1%	0.9%	-12.1%	-5.9%	u
Cc1ccn2cc(CC(=O)O)nc2c1	3.1%	-4.2%	0.9%	x	3.5%	-2.0%
COc1ccc(-c2cc(C(=O)N/N=C(\C)c3cccnc3)c3ccccc3n2)cc1	0.675µM*	u	u	x	u	u
COc1ccc(Nc2nccc3c2nnn3C)cc1	10.7µM*	1.26µM*	5.8µM*	u	2.24µM*	u
O=C(Nc1ccc(Oc2ccsc2C(=O)O)cc1)c1ccccc1	23.9µM*	-1.1%	-0.2%	x	-8.0%	20.0%
COC(=O)c1ccc(NC(=O)c2nc(S(=O)(=O)Cc3cccc(C)c3)ncc2Cl)cc1	-16.6%	-29.7%	-1.6%	x	-1.4%	16.4µM*
COc1cc2c(cc1OC)CN(c1nc(-c3cccnc3)nc3ccccc13)CC2	-15.6%	0.2%	-16.6%	17.4%	4.4%	9.2µM*
CCOc1ccccc1NC(=O)COC(=O)C1CCC(=O)N1 (stereo unspecified)	x	x	-1.6%	x	x	16.3%
C=CCn1c(SCC(=O)NNC(=O)Nc2ccc(C)cc2)nnc1-c1ccccc1	-1.9%	-4.3%	0.5%	x	-2.4%	8.5%
c1ccc(-c2nn[nH]n2)cc1	4.1%	-1.6%	0.4%	x	-0.8%	-3.5%
O=C(Nc1ccc(SC(F)F)cc1)c1ccc2nccnc2c1	10.7µM*	u	-0.1%	-5.6%	22.6%	u
CCN(CC)CCCNC(=O)Cn1nc(N2CCN(c3ccccc3OC)CC2)ccc1=O	-0.2%	x	x	x	x	x
O=C(Nc1nnc(-c2ccc(F)cc2)o1)c1ccco1	16.9µM*	8.6%	4.3%	x	0.1%	15.7%
O=C(Cc1ccc(S(=O)(=O)N2CCOCC2)s1)Oc1ccc(F)cc1	2.6%	-3.9%	3.4%	x	0.1%	u
CCOC(=O)c1ccc(NC(=O)Cc2noc3ccc(C)cc23)cc1	8.49µM*	x	x	x	x	x
COc1cc(C(C)=O)ccc1OCc1cc(C(=O)N2CCSCC2)no1	-3.0%	9.4%	3.3%	x	3.9%	12.6%
COc1ccccc1Oc1ccc2c(c1)C(=O)N(CC1CCCO1)C2=O (stereo unspecified)	19µM*	7.8%	-2.1%	x	27.7%	-3.5%

Bioassay records: PubChem BioAssay, National Center for Advancing Translational Sciences (NCATS)
